The full list was thinned out, with hits kept by preference.
KDM5B inhibitor = blocks human KDM5B histone demethylase activity; Q9UGL1; KDM5B demethylase, FDH-coupled NADH fluorescence (FDH is formaldehyde dehydrogenase); Potency, µM (highest dose often 57.7 µM), usual class: inhibitors; actives 2.6% (n = 220,000); AID 1347165; active = well fitted inhibition curve with a large enough effect; also: 0% is about no effect; nearly all actives have a fitted effect of over 70% in size
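Compound dilutions met 200 nM (final) KDM5BΔAP for 10 min at room temperature before substrate addition. The substrate mix held 12.5 µM H3K4me3 with cofactors 25 µM α-ketoglutarate and 50 µM Fe²⁺. NADH signal gain over 30 min defined activity.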
* marks the source's active call; other numbers are inactive results; i = inactive. Potency is read from the fitted curve at half-maximal effect.

SMILES	KDM5B inhibitor
C[C@]1(CO)[C@H]2Cc3sc(NC(=O)C4CCCCC4)nc3[C@@H](CC(=O)N3CCOCC3)[C@]2(C)CC[C@H]1O	i
O=C(CSc1ccc2ccccc2n1)Nc1ccc2c(c1)OCCCO2	i
CN1CCCC2(CCN(S(=O)(=O)c3ccc(F)c(F)c3F)C2)C1=O (centres undefined)	i
O=C(NCc1cccc(Cl)c1)c1noc(-c2ccc3c(c2)OCO3)n1	28µM*
Cc1cn2nc(-c3nc(C4CCCN(C(=O)c5cccc(Cl)c5)C4)no3)cc2c(=O)[nH]1 (centres undefined)	i
Cc1cc(C)cc(-n2ncc3c2NC(=O)CC32C(=O)Nc3ccc(C(C)C)cc32)c1 (centres undefined)	i
Cc1ccccc1C(=O)N1CCC2(CC1)N=C(c1cccc(Br)c1)NO2	i
CC1C(=O)N(Cc2ncc(-c3ccccc3)o2)C(=O)N1c1ccc(F)cc1 (centres undefined)	i
Cc1ccc(C(=O)NC[C@H]2O[C@@H](CC(=O)N3CCN(c4ccccn4)CC3)[C@H](O)[C@@H]2O)cc1	i
O=C(Nc1ccc(Oc2ccccc2)cc1)c1cccc(CN2CCCC2=O)c1	i
COc1ccc(-c2ccc3nc(-c4ccccc4)oc3c2)c(OC)c1OC	i
NC(=O)c1cccnc1N1CCC2(CCCN(Cc3cccc(F)c3F)C2)C1 (centres undefined)	i
O=C(NCc1nnc2n1C(C(=O)N1CCOCC1)CC2)c1cccnc1 (centres undefined)	i
CN1Cc2ncnc(NCc3cccnc3)c2CN(c2ccccc2)C1=O	i
Cc1ccc2c(c1)N1C(=O)OC[C@@H]1CCN(C(=O)CCC(=O)O)C2	i
COc1cccc(/C(C)=N/NC(=O)C2CC2)c1	i
CC(=O)c1ccc(N2CCN(C(=O)CCc3ncc(-c4c(F)cccc4F)o3)CC2)c(F)c1	i
Cc1ccccc1CNC(C)(C)CO	i
COc1ccc(Br)cc1S(=O)(=O)NCCN1CCCCCC1	i
Cc1cc(Br)cc2c(C(=O)NCC3CCCO3)cc(-c3ccccc3)nc12 (centres undefined)	i
Cn1cc(C(NC(=O)c2cnc(N)nc2-c2ccccc2)C2CC(O)C2)cn1 (centres undefined)	i
COc1ccc(-c2ccc3nnc(CNC(=O)c4cccc(C#N)c4)n3n2)cc1	28µM*
O=C1NC(=NC2CCCCC2)C2(CCN(Cc3cccnc3)C2)N1c1cc(F)cc(F)c1 (centres undefined)	i
Cc1nn2c(c1-c1ccccc1Oc1ccccc1)N(Cc1cccc(C#N)c1)CCC2	25µM*
COc1nc(-c2ccc(OC)c3ncccc23)ncc1F	32µM*
SMILES	KDM5B inhibitor
CN1Cc2c(cc(N3CCOCC3)nc2-c2cccc(N[S+](C)(=O)[O-])c2)C1=O	35µM*
CC(C)NC(=O)Cc1csc2nc(-c3ccccc3)cn12	i
O=C(Cc1ccccc1)N1CCCC2(C1)Nc1cccnc1NC2=NC1CCCC1 (centres undefined)	28µM*
COCCN1CCCCCC(O)c2cc(C(=O)N3CCN(c4ccccc4OC)CC3)ccc21 (centres undefined)	i
Cc1noc(-c2cccs2)c1C(=O)N(C)Cc1ccccc1	i
CCCn1cc(-c2ccnc(NC3CCN(Cc4cccnc4)CC3)n2)c(C)n1	32µM*
CNC(=O)C(C)(C)N1CCC[C@H]1C(=O)N1CCCC1	i
CCOc1ccc(OCCCCOc2cccc(Br)c2)cc1	i
Cc1sc(N2CCCC2)nc1-c1ccc(NS(C)(=O)=O)cc1	i
COc1cccc(N2CCN(C(=O)CCC[C@H]3NC[C@@H]4C[C@H]3CN(Cc3ccccc3)C4)CC2)c1	25µM*
CCCCC(=O)NC1CCN(c2cnn(Cc3ccccc3)c(=O)c2)CC1	i
COC[C@@H]1CN(Cc2cnn(C)c2C)C[C@H]1C(=O)NC1CC1	i
Cc1ccc(N2C(=O)CC(c3cccs3)C3=C2CCCC3=O)cc1 (centres undefined)	i
CCn1cnc2c1c(=O)n(CC(=O)NCC1CCCO1)c(=O)n2Cc1ccccc1 (centres undefined)	i
CCn1c(CNC(=O)c2ccccc2OC)nnc1SCC(=O)c1ccc(OC)cc1	i
COc1ccc(OCC2(C)COc3ccc(C(=O)NCCN4CCOCC4)cc3N2)cc1 (centres undefined)	35µM*
Oc1ccccc1CN1CCC[C@H]1c1nc(-c2ccc(N3CCOCC3)nc2)no1	35µM*
Cc1c(C(=O)N2CCC(C)CC2)c(S(=O)(=O)NCc2ccc(F)cc2)c(C)n1C	i
Cc1[nH]c2ccc(Cl)cc2c1CCN(Cc1cccs1)C(=S)NC(C)(C)C	i
COc1cccc([S+](=O)([O-])N2CCC3(C2)OC(=O)Nc2cnccc23)c1 (centres undefined)	i
O=C(Cc1ccccc1F)N1CCC2(CC1)CN(C1CCC1)CC2CO (centres undefined)	i
CCCCN(Cc1ccccc1)c1ccc(C(=O)O)cc1NS(=O)(=O)c1ccc(C(C)=O)cc1	i
CC1(C(=O)NCc2cccnc2)CCCc2cnc(Nc3ccccc3F)nc21 (centres undefined)	i
COCCCNC(=O)C1(CCO)CCN(Cc2ccccc2)C1 (centres undefined)	i
Cc1cccc(CNC(=O)c2c(C)noc2-c2cccs2)c1	28µM*
CN1CCN(CCCNc2nccc(-c3ccccn3)n2)CC1	28µM*
COC(=O)c1cccc(COC(=O)c2ccc3c(c2)OCCCO3)c1	i

High-throughput results deposited in PubChem by National Center for Advancing Translational Sciences (NCATS).
